These results are taken from PubChem BioAssay (NCI).

This is part of a sample that, as a whole, favours compounds with a hit. Of some 83,000 tested, about 20% had one in any assay.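 Treatment: one concentration, 48 hours, 96-well format. Scoring: percent growth, with anything below 10 considered active.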 A number with no mark means an inactive call. Active and inactive are the calls of the source.

One experiment deals with NCI-H23 lung. The experiment can be described thus: NCI-60 one-dose screen, 48 h (100 = growth as untreated, 0 = no growth, -100 = all killed). To be noted: 10 µM unless noted.
For the compound `CCOC(=O)c1c(Cl)c2c(n1Cc1ccccc1)-c1oncc1CCC2`, the growth is 86.9%.

With `COc1cc([C@@H]2NC(=O)NC(C)=C2C(=O)Nc2nc(-c3ccc(Cl)cc3)cs2)ccc1O`, the growth is 96.3%.

Consider `N#C/C(=C\c1c(-c2ccccc2)[nH]c2ccccc12)C(=O)c1ccccc1`, for which the growth was 47.9%.

In the case of `CCN(CC)c1cc(C)c2cc(NC(=O)c3cccc(OC)c3)ccc2n1`, the growth was 85%.

For `COc1nc2c(c(=O)n1C)N=C1c3ccccc3C(=O)C1C(c1ccccc1)N2` (stereo not given), the growth is 94.1%.

As to `CCOc1ccccc1CN1CCc2nc3cc(C(C)(C)C)[nH]n3c(=O)c2C1`, the growth is 97%.

Turning to `COc1ccc(-n2c(C(O)c3ccccc3)n[nH]c2=S)cc1` (stereo not given), the growth was 101%.

For the compound `CC(=O)n1cc(-c2c[nH]c3ccccc23)c(-c2ccc(Cl)cc2)n1`, the growth was 76.2%.

With `N#CC(C#N)=Cc1c(-c2ccccc2)[nH]c2ccccc12`, the growth is 41%.

Consider `Nc1ccc(C2c3ccccc3Oc3ccccc32)cc1`, for which the growth is 99.1%.

With `COc1cc(C#N)cc2[nH]c(=O)oc12`, the growth was 104%.

The next experiment concerns NCI-H322M lung. Described as above. As to conditions: 10 µM unless noted.
Regarding `OC(c1ccccc1)c1nnc(SCc2ccccc2)n1Cc1ccccc1` (stereo not given), the growth was 106%.

As for `COc1ccc(/C=C2\SC(=Nc3ccccc3)NC2=O)cc1`, the growth is -53.9% (active).

Turning to `COc1ccc(-n2c(C(O)c3ccccc3)nn(CN3CCOCC3)c2=S)cc1` (stereo not given), the growth was 104%.

Turning to `CN(O)c1nc(N(C)O)nc(N2CCOCC2)n1`, the growth is 35.1%.

On to `O=C(NC(=S)Nc1cccc(NC(=S)NC(=O)c2ccccc2)c1)c1ccccc1`, for which the growth was 89%.

As to `Cn1c2c(c(=O)[nH]c1=O)NC1=C(C(=O)c3ccccc31)C1(C=C(O)c3ccccc31)N2` (stereo not given), the growth was 113%.

As for `Nc1nc(Nc2cccc(F)c2)nc2ccccc12`, the growth is 47.2%.

As for `COc1cc(OC)cc(N2C(=O)N(Cc3ccc(C(C)(C)C)cc3)c3ccccc3S2(=O)=O)c1`, the growth was 83.3%.

For `CC/C=C\C[C@H](O)C/C=C1/C(=O)C=C[C@@H]1C/C=C\CCCC(=O)OCCS(=O)(=O)c1ccccc1`, the growth is 71.2%.

Regarding `COc1ccc(C2Nc3ncnc(N)c3N=C3c4ccccc4C(=O)C32)cc1` (stereo not given), the growth was 101%.

As to `O=CCCCC(O)C=O` (stereo not given), the growth was 109%.

For `COC(=O)/C(=C\c1c(-c2ccccc2)[nH]c2ccccc12)S(C)(=O)=O`, the growth was 63.8%.

`COc1ccc(-c2nsc3c2NC(=O)CC3c2ccsc2)cc1` (stereo not given): the growth is 42.4%.

Regarding `FC(F)(F)c1cccc(Nc2nc(-c3ccccc3)nc3ncccc23)c1`, the growth is 87.8%.

In the case of `COC(=O)/C(=C\c1c(C)[nH]c2ccccc12)S(=O)(=O)c1ccccc1`, the growth is 47.5%.

For `O=Nc1c(O)ccc2ccccc12.O=Nc1c(O)ccc2ccccc12.O=Nc1c([O-])ccc2ccccc12.[Fe+3]`, the growth was 104%.

In the case of `COc1cccc(C(=O)Cn2cc(/C=C(\C#N)S(=O)(=O)c3ccccc3)c3ccccc32)c1`, the growth is 96.7%.

For `CC(=O)O[C@@H]1/C=C/C(=O)N[C@@H](C)CCC/C=C/[C@@H]2CCC[C@H]21`, the growth was 93.2%.

As for `CC(C)(C)c1ccc(C2CC(=O)C3=C(C2)Nc2ccccc2N(C(=O)c2ccccc2Cl)C3c2ccc(F)cc2)cc1` (stereo not given), the growth is -9.78% (active).

`O=C1/C=C/[C@@H](O)[C@@H]2C[C@@H](O)C[C@H]2/C=C/CCCCO1`: the growth was 33.2%.

Regarding `CN1CCN(c2nc(Nc3ccc(O)cc3)nc3ccccc23)CC1`, the growth was 68%.

Take `O=C(NN1C(=O)CSC1c1ccc(Cl)cc1)c1[nH]c2ccc(F)cc2c1-c1ccccc1` (stereo not given): the growth was 82.1%.

`CSc1nc2c(c(=O)n1C)N=C1c3ccccc3C(=O)C1C(c1ccccc1)N2` (stereo not given): the growth was 95.1%.

Consider `CCCC(=O)CC(C)=O.CCCC(=O)CC(C)=O.[Cu]`, for which the growth is 99.5%.

Turning to `N#C/C(=C\c1c(-c2ccccc2)[nH]c2ccccc12)S(=O)(=O)c1ccccc1`, the growth is 60%.

As to `O=C(Nc1ccc(Cl)cc1)c1cc2ccccc2cc1OP(=O)(O)O`, the growth was 22.7%.

In the case of `COc1ccc(/C=C2\N=C(c3ccccc3)N(c3ccc(-c4nc5ccc(C)cc5s4)cc3)C2=O)cc1`, the growth was 60.3%.

On to `CSc1nc2c(c(=O)[nH]1)N=C1c3ccccc3C(=O)C1C(c1ccccc1)N2` (stereo not given), for which the growth was 69.4%.

For the compound `CCOC(=O)c1c(Cl)c2c(n1Cc1ccccc1)-c1oncc1CCC2`, the growth is 94%.
